Assay results as given in PubChem BioAssay (NCI).
Several values for one entry are separate records, joined by “and”; a condition that tells them apart may be missing. Equal entries are not always repeated. About 83,000 compounds went through this panel and 20% of them were active in at least one assay; those are over-represented in the sample as a whole.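 Note: values are percent growth. 100 is the growth of untreated cells, values between 100 and 0 indicate rising inhibition; between -100 and 0 indicates cell death.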 Activity calls are given as the source filed them. How the source made its calls: active means growth percent below 10; inactive means the rest.

The molecules below were run on UACC-62 melanoma (assay: NCI-60 one-dose screen, 48 h (100 = growth as untreated, 0 = no growth, -100 = all killed)). Conditions: 10 µM unless noted.

Row | Compound | growth
1 | CNc1nc2c(C)ccc3[nH]c(N(C)C)nc3c-2n1 | 30.8% [100 µM] (inactive) and 2.14% [100 µM] (active)
2 | COC(=O)C(C(=O)C(=O)NC1Nc2ccc(C)cc2S1)c1nc2ccc(Cl)cc2[nH]c1=O (stereo not drawn) | 77.4% [100 µM] (inactive) and 58.3% [100 µM] (inactive)
3 | CN(C)c1ccc(/C=N/n2c(-c3ccccc3)nc3ccccc3c2=O)cc1 | 47.5% [100 µM] (inactive) and 13.6% [100 µM] (inactive)
4 | CC(=O)c1ccc(NC(=O)/C(CC(=O)/C=C/c2ccccc2)=N/NC(N)=S)cc1 | 91.1% [100 µM] (inactive) and 43.7% [100 µM] (inactive)
5 | COc1ccc(C2c3cc4c(c(OC)c3CC3OCC(=O)C32)OCO4)cc1OC (stereo not drawn) | 26% [100 µM] (inactive) and 3.65% [100 µM] (active)
6 | CC(C)/C(Cl)=N/OC(=O)Nc1cccc(C(F)(F)F)c1 | -93.1% [100 µM] (active) and -100% [100 µM] (active)
7 | CC(C)C1OC(N)=C(C#N)C1(C#N)C#N (stereo not drawn) | 55.5% [100 µM] (inactive) and 25.9% [100 µM] (inactive)
8 | Cc1ccc(/C=N/Nc2nc3ccccc3s2)s1 | 45% [100 µM] (inactive) and 40.5% [100 µM] (inactive)
9 | N#Cc1nc(-c2cccc(-c3nc(C#N)c(N)o3)n2)oc1N | 89.4% [100 µM] (inactive) and 63.8% [100 µM] (inactive)
10 | COc1c(OC)c(OC)c2c(c1OC)c(=O)c1ccccc1n2C | 38.1% [100 µM] (inactive) and -44.4% [100 µM] (active)
11 | O=C(O)CCCC(=O)Nn1c(Cc2ccc(Cl)cc2)n[nH]c1=O | 70.6% [100 µM] (inactive) and 92.1% [100 µM] (inactive)
12 | CC(=N/N=C/c1ccccn1)/C(C)=N/N=C(C)/C(C)=N/N=C(C)/C(C)=N/N=C(C)/C(C)=N\N=C\c1ccccn1 | 92.9% [100 µM] (inactive) and 85% [100 µM] (inactive)
13 | Cc1ccc2c(/C=C/c3ccc(N(C)C)cc3)ccc(C(C)C)cc1-2 | 68.4% [100 µM] (inactive) and 58.1% [100 µM] (inactive)
14 | CCO/C=N\C1=C(C#N)SC2=N/C(=C\c3ccc(OC)cc3)C(=O)N21 | 71.9% [100 µM] (inactive) and 70.7% [100 µM] (inactive)
15 | COc1cc(-c2nc(SC)nc3c2CCc2ccccc2-3)cc(OC)c1OC | 42.6% [100 µM] (inactive) and 23.7% [100 µM] (inactive)
16 | O=C1NC(N/N=C\C(O)C(O)C(O)C(O)CO)=N/C1=C\c1ccc(Cl)cc1 (stereo not drawn) | -24.3% [100 µM] (active) and -100% [100 µM] (active)
17 | CC(C)=CC(O)C/C(C)=C/CC/C(C)=C/CCC1(C)C(CCCO)/C(=C(/C)C=O)CCC1(C)O (stereo not drawn) | -21.5% [100 µM] (active) and 2.9% [100 µM] (active)
18 | N#CC1(C#N)C2CCCCC23OC(=N)C1(C#N)C(c1ccco1)O3 (stereo not drawn) | -50.9% [100 µM] (active)
19 | COc1ccc2c(C)cc(N/N=C/c3ccc(C)s3)nc2c1 | -86.5% [100 µM] (active) and -100% [100 µM] (active)

Row | Compound | growth
20 | CC1C2(C)OC(=N)C(C#N)(C(c3cccc([N+](=O)[O-])c3)O2)C1(C#N)C#N (stereo not drawn) | 100% [100 µM] (inactive)
21 | CC1OC23CCCCC2C(C#N)(C#N)C1(C#N)C(=N)O3 (stereo not drawn) | -14.6% [100 µM] (active)
22 | O=C(O)COc1cc(-c2ccccc2F)nc2cc3c(cc12)OCO3 | 83.2% [100 µM] (inactive) and 64.8% [100 µM] (inactive)
23 | N/N=C(\C(=O)Nc1ccc([N+](=O)[O-])cc1)C(C1=Nc2cc([N+](=O)[O-])ccc2NC1)[N+](=O)[O-] (stereo not drawn) | 42.3% [100 µM] (inactive) and 14.7% [100 µM] (inactive)
24 | C/C(=C\COc1cc(O)c2c(c1)C(=O)c1cc(C)cc(O)c1C2=O)CCC1OC1(C)C (stereo not drawn) | 41.3% [100 µM] (inactive) and 6.17% [100 µM] (active)
25 | N#CC1(C#N)N[C@@H](c2ccsc2)[C@H]2C(=O)N(c3ccccc3)C(=O)[C@H]21 | 23.2% [100 µM] (inactive) and 0.172% [100 µM] (active)
26 | OCc1ccccc1OC1OC(CO)C(O)C(O)C1O (stereo not drawn) | 85.4% [100 µM] (inactive) and 95.9% [100 µM] (inactive)
27 | CC1(C)Oc2ccc3c(=O)cc(-c4ccc(F)cc4)oc3c2C1C(=O)O (stereo not drawn) | 78.1% [100 µM] (inactive) and 87.8% [100 µM] (inactive)
28 | COc1ccc2c(=O)c(-c3cc4c(cc3OC)OCO4)coc2c1 | 30.1% [100 µM] (inactive) and 25.3% [100 µM] (inactive)
29 | C=C1C(=O)OC2CC(C)C3(O)CCC(=O)C3(C)CC12 (stereo not drawn) | 9.02% [100 µM] (active) and 6.55% [100 µM] (active)
30 | O=C(NC1=NC2C=CC([N+](=O)[O-])=CC2S1)C(=O)Nn1c(=S)[nH]c2ccccc2c1=O (stereo not drawn) | -8.33% [100 µM] (active) and 16.8% [100 µM] (inactive)
31 | O=C1c2ccccc2-c2c1c1ccccc1c(=O)n2-c1cccnc1 | 35.8% [100 µM] (inactive) and 0.376% [100 µM] (active)
32 | C=CC(COC(=O)C(C)(C)OC(C)=O)c1ccc(OC(=O)C(C)C)c(OC)c1 (stereo not drawn) | -92.2% [100 µM] (active) and -93.9% [100 µM] (active)
33 | Cc1ccc(OCC2OC(n3cnc4nc(N)nc(Cl)c43)CC2Oc2ccc(C)cc2)cc1 (stereo not drawn) | 50.4% [100 µM] (inactive) and -64% [100 µM] (active)
34 | COc1cc2c(cc1-c1coc3cc(O)ccc3c1=O)OCO2 | 58.8% [100 µM] (inactive) and 55% [100 µM] (inactive)
35 | COc1ccc2c(c1)N(C(C)=O)CN1C(=O)CCC21 (stereo not drawn) | 87.4% [100 µM] (inactive) and 102% [100 µM] (inactive)
36 | CC(=O)C1=C(C)N2C(=NC3=C(CCc4ccccc43)C2c2cccc(Br)c2)S1 (stereo not drawn) | 52.3% [100 µM] (inactive) and 8.59% [100 µM] (active)
37 | Clc1ccc(C2C3COc4ccccc4C3=NN2c2ccccc2)cc1 (stereo not drawn) | 37.4% [100 µM] (inactive) and 0.301% [100 µM] (active)
38 | Cc1ccc(OC2CC(n3cnc4ncnc(Cl)c43)OC2Oc2ccc(C)cc2)cc1 (stereo not drawn) | 11.7% [100 µM] (inactive) and -100% [100 µM] (active)
